Among the data in PubChem BioAssay AID449749 (Broad Institute, 2010) are outcome values, retold here.

Among all 2,100 compounds or so, about 1,700 (81%) were called active. The set was probably picked from earlier hits. The list shows a part of the results. Where a call stands in place of a potency, no number is given. Potency and affinity values are given separately. Results filed as inconclusive are left out. No rule for the calls is given here.

In the assay the target is Replicative DNA helicase DnaB (Mycobacterium tuberculosis (strain ATCC 25618 / H37Rv)) (UniProt P9WMR3). As to the kind of experiment: DnaB intein splicing inhibitors, dose response, biochemical, M. tuberculosis H37Rv, cell-free fluorescence (AID 449749). The conditions noted are these: series mostly up to 38 µM.
Replicative DNA helicase DnaB (Mycobacterium tuberculosis (strain ATCC 25618 / H37Rv)), sequence (P9WMR3 whole entry, looked up): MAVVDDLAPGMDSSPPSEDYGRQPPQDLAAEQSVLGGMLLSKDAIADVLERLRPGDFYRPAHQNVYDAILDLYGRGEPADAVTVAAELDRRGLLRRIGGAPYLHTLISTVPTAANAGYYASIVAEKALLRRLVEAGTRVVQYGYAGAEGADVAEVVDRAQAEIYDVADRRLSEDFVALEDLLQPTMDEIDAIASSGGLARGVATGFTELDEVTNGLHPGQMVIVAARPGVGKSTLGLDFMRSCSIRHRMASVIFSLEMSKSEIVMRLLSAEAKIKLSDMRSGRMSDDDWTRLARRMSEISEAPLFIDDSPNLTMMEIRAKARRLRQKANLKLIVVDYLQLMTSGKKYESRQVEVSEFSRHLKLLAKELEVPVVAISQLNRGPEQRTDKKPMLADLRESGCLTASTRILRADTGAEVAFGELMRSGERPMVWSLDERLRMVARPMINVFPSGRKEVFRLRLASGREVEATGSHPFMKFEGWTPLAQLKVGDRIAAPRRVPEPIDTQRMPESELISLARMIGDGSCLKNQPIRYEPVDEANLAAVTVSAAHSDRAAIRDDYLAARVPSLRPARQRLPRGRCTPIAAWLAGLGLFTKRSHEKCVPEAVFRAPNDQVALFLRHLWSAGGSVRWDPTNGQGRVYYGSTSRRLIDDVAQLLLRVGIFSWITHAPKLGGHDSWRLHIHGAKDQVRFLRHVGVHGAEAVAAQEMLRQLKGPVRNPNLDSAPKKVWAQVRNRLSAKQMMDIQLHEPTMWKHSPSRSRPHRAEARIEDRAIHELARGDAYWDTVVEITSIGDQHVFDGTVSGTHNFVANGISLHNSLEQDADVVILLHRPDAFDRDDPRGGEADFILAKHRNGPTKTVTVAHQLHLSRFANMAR
For `OCCNC(=S)Nc1ccc2nsnc2c1`, the compound was classed as inactive.

As for `CCCCNC(=O)c1c(N)n(Cc2ccc3c(c2)OCO3)c2nc3ccccc3nc12`, the outcome was inactive.

As for `Cc1ccsc1C=Nc1ccc(O)cc1`, the call was inactive.

As for `C=CCn1c(N)c(C(=O)Nc2cccc(C)c2)c2nc3ccccc3nc21`, the call was inactive.

Take `CN1/C(=C/C(=O)c2nc(S(C)(=O)=O)ncc2Cl)C(C)(C)c2ccccc21`: the result was inactive.

Regarding `ONc1cccnc1-n1nc(C(F)(F)F)cc1C(F)(F)F`, the outcome was inactive.

Take `CCCCCn1c(N)c(C(=O)NCc2cccs2)c2nc3ccccc3nc21`: the result was inactive.

`O=[N+]([O-])c1cncc([N+](=O)[O-])c1Nc1cccc(O)c1`: the outcome was inactive.

As to `CCOc1ccc2c(c1)-c1c(ssc1=S)C(C)(C)N2`, the outcome was inactive.
